PrP 5UTR inh = inhibition of PrP 5' UTR reporter expression | AID 488862 | hit rate 0.35% among 340,000 | cell-based PrP 5' UTR mRNA reporter, plate reader | inhibition, % (no concentration beside the values); in the data active = inhibition above about 52%; also: 0 = median of the neutral control wells
PrPC surface inh = cell surface PrPC inhibition, primary TR-FRET screen; AID 720596; TR-FRET read-out; inhibition, % at 13.8 µM; hit rate 0.43% among 370,000; in the data active = inhibition above about 24%; also: 0% = median of the test wells and 100% = reference compound wells
GDH-TPI counter-1 = counter-screen for M. tuberculosis FBA inhibitors: GDH-TPI coupled enzymes | GDH-TPI coupled enzyme counterscreen, NADH absorbance | inhibition, % at 4.8 µM | hit rate 1.2% among 360,000; in the data active = inhibition above about 30%;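 also: 0% = DMSO wells and 100% = wells lacking the enzyme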
PfHsp40 yeast = rescue of PfHsp40-mediated yeast toxicity; S. cerevisiae expressing PfHsp40, growth rescue, ATP luminescence; growth rescue, % at 12.5 µM; hit rate 0.68% among 340,000; AID 504582; in the data active = growth rescue above about 28%, passing the limit was not always enough;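 also: yeast W303a lacking pdr1 and pdr3 grown in galactose medium; growth measured after three days at 30 °C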
FBA Mtb inh = inhibitors of M. tuberculosis fructose-bisphosphate aldolase | purified M. tuberculosis FBA, fluorescence read-out | P9WQA3 | hit rate 2.3% among 360,000 | AID 588726 | inhibition, % at 1 µM;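 also: 0% = vehicle and 100% = reference inhibitor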
Target sequence (P9WQA3 whole entry, looked up): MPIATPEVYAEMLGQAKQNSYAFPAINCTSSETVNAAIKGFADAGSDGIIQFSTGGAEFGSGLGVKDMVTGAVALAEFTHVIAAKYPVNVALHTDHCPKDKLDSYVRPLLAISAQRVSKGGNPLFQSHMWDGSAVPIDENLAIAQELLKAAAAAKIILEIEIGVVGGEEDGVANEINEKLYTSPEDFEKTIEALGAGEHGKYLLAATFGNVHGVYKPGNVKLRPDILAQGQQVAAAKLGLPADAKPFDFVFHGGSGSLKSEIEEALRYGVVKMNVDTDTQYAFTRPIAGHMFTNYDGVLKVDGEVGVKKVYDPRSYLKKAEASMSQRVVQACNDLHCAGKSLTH
BJeLR viability = BJeLR cell viability loss | hit rate 0.17% among 300,000 | BJeLR (HRASV12) viability, CellTiter-Glo ATP luminescence, 48 h | inhibition, % (no concentration beside the values); in the data active = inhibition above about 50%
Mtb FBA inh conf = Mtb FBA inhibition, confirmed; purified M. tuberculosis FBA, fluorescence read-out; hit rate 78% among 5,600; shares compounds with FBA Mtb inh; inhibition, % at 1 µM;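 also: 0% = vehicle wells and 100% = reference inhibitor wells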
GDH-TPI counter-2 = counter-screen for M. tuberculosis FBA inhibitors: GDH-TPI coupled enzyme inhibition. shares compounds with FBA Mtb inh. GDH-TPI coupled enzyme counterscreen, fluorescence. inhibition, % at 1 µM. hit rate 81% among 5,600; in the data active = inhibition above about 10%
GDH-TPI DR = counter-screen for M. tuberculosis FBA inhibitors: GDH-TPI dose response | IC50, µM | AID 652145 | hit rate 79% among 170 | shares compounds with FBA Mtb inh | GDH-TPI coupled enzyme assay, fluorescence, artifact counterscreen; call rule not given here
An asterisk follows results filed as active; u = inconclusive; x = no result given; + = active, no number. Only some compounds are listed: those with a hit (about 4.5% of all), similar ones and a draw of the others. Rule as the data show it, unless noted: active = inhibition above about 27%; inactive = the rest.

SMILES	PrP 5UTR inh	PrPC surface inh	GDH-TPI counter-1	PfHsp40 yeast	FBA Mtb inh	BJeLR viability	Mtb FBA inh conf	GDH-TPI counter-2	others
O=C(Nc1ccc(C(=O)NC2CCCCC2)cc1)c1cccnc1	36	4	4	0	2	-7	x	x
O=c1[nH]c(NNC(=S)NC2CCCCC2)nc2c1C1(CCCC1)Cc1ccccc1-2	1	-2	10	1	8	7	x	x
CC1CCCN(CCCNC(=O)c2cc3c(s2)-c2ccccc2OC3)C1 (stereo not given)	-22	-14	23	-1	x	15	x	x
Cc1ccc(NC(=O)CCC(=O)c2cccs2)cc1F	10	6	5	-4	-1	-4	x	x
Cc1cc(C)n2nc(-c3ccsc3-n3c(C)ccc3C)cc2n1	-11	5	4	1	46*	9	61*	27*
CCOC(=O)c1cc(-c2cccs2)nc2onc(C)c12	-6	1	-6	-2	42*	-4	82*	74*
COC(=O)c1cc(NC(=O)NC2CCCCN(Cc3cccc(Cl)c3)C2=O)cc(C(=O)OC)c1 (stereo not given)	x	-8	x	x	x	x	x	x
CCOc1ccc2[nH]c(=O)c(CN(Cc3ccco3)C(CC)c3nnnn3Cc3ccccc3)cc2c1 (stereo not given)	-35	-1	-9	-1	27*	1	+	+
COc1ccc(-c2cc(C(=O)NCc3ccco3)c3ccccc3n2)cc1	4	-6	19	1	28*	-2	x	+
O=c1c2ccccc2nc(/C=C/c2ccccc2)n1-c1ccc(O)cc1	-20	4	19	2	6	2	x	x
Cc1cccc(NS(=O)(=O)c2ccc(C(C)(C)C)cc2)n1	-29	11	10	-1	23	-3	x	x
CC(C)N(C(=O)COC(=O)c1ccc(O)cc1)C(C)C	-35	0	4	0	-1	5	x	x
CC1(C)OC(=CC=Nc2ccc(Cl)cc2)OC1(C)C	-2	-2	20	0	49*	-2	+	+
CCNC(=S)N/N=C(\C)c1ccc2ccccc2c1	x	x	x	x	x	-6	x	x
Cc1ccc(NC(=O)N2CCCC2C(=O)NCC2CCCO2)cc1 (stereo not given)	-8	6	-7	-2	-1	-9	x	x
CCOC(=O)c1ccc(NC(=O)c2sc3nc(N4CCOCC4)c4c(c3c2N)CCCC4)cc1	2	4	14	0	9	5	x	x
OCCCCc1nccc2c1[nH]c1ccccc12	-1	4	7	1	69*	2	+	186*
CCOP(=O)(OCC)c1nc(-c2ccc(C)cc2)oc1NCc1ccccc1	6	1	-4	1	84*	-3	172*	186*
Cc1ccc(N=C2NC(=O)/C(=C/c3cccnc3)S2)cc1C	0	3	8	0	0	-11	x	x
O=C(NCc1ccc(Cl)cc1)c1ccc2ccccc2n1	-26	15	-2	7	65*	8	137*	118*
Cc1ccccc1N(CC(=O)NC1CCCC1)C(=O)C1(C)CC(=O)N=C2C=CC=CN21 (stereo not given)	2	1	12	0	74*	3	104*	94*
COc1ccc(OC)c(/C=N/NC(=O)c2[nH]nc3c2CCc2ccccc2-3)c1	-10	8	15	-1	45*	-3	+	+
c1ccc(-c2nc3nc4ccccc4nc3n2CC2CCCO2)cc1 (stereo not given)	-37	-31	34*	0	84*	-4	96*	72*
Cc1cc(C)c(S(=O)(=O)NCCn2c(C)cc3ccccc32)c(C)c1	-1	20	3	-1	6	-3	x	x
COC(=O)C1=CN(Cc2ccc(OC)cc2)C=C(C(=O)OC)C1c1cc(OC)c(OC)c(OC)c1	-14	x	1	-1	48*	1	88*	64*
SMILES	PrP 5UTR inh	PrPC surface inh	GDH-TPI counter-1	PfHsp40 yeast	FBA Mtb inh	BJeLR viability	Mtb FBA inh conf	GDH-TPI counter-2	others
COc1cc2[nH]c3c(=O)n(CCN4CCOCC4)cnc3c2cc1OC	-3	5	8	1	60*	1	+	+
CCOc1ccccc1-c1nc2c([nH]1)c(=O)n(C)c(=O)n2C	-21	1	17	0	39*	10	94*	82*
COc1cc(-c2nc3ccccn3c2NCc2ccccc2)ccc1SC1CCCCC1	-8	x	12	u	45*	8	84*	52*
Cc1ccn2cc(-c3cccc(S(=O)(=O)N4CCCCC4)c3)nc2c1	-17	4	-2	1	4	4	x	x
Cc1ccccc1N(C(=O)c1snc(C(N)=O)c1N)C(C(=O)NCC1CCCO1)c1ccc(F)cc1 (stereo not given)	-44	-8	0	0	55*	-3	3	0
COc1ccc2sc(-c3ccc(SC)cc3)c(C#CCO)c2c1	-4	-21	16	1	27	x	x	x
O=C(Nc1ccc(C(O)c2ccccc2)cc1)[C@@H]1O[C@H](CO)[C@@H](O)[C@H]1O (stereo not given in full)	x	-5	7	x	-1	x	x	x
CCCn1c(-c2ccc(OC)cc2)nc2nc3ccccc3nc21	-10	-8	43*	0	42*	-7	98*	79*
Cc1ccc(-n2c(COc3ccccc3)nnc2SCC(=O)Nc2ccccc2-c2ccccc2)cc1	x	0	x	x	x	x	x	x
COC(=O)CCCN1C(=O)c2cccc3cccc(c23)C1=O	-22	-32	7	1	35*	-17	129*	111*
Cc1ccc(-c2cc(C(F)(F)F)c(C#N)c(SCCC#N)n2)o1	-32	-16	6	1	31*	10	159*	153*
Cc1ccc(C(=O)C2CCN(CC(=O)N3CC(C)CC(C)C3)CC2)cc1 (stereo not given)	x	-10	x	x	x	x	x	x
Cc1nc(-c2ccncc2)sc1C(=O)Nc1ccc(Br)cc1	-16	-14	-3	10	-4	0	x	x
CCOC(=O)C1CCN(C(=O)c2cn(CCOC)c(=O)c3c2c2ccccc2n3C)CC1	-24	7	11	0	46*	0	84*	68*
O=C(OCc1cn([C@@H]2CN(CC3CCCCC3)[C@@H](c3ccccc3)C[C@H]2O)nn1)c1ccccc1	x	-3	8	x	0	x	x	x
COc1ccc(C(=O)NCCNc2nc3cc(C)cc(C)c3cc2C#N)cc1	x	-4	x	x	x	x	x	x
CCOc1ccc(NC(=O)CCSc2ccc(C)cc2)cc1	-11	9	-8	4	1	5	x	x
